Experiment [1] can be described thus: NCI Yeast Anticancer Drug Screen. Data for the rad50 strain (AID 155).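 Also: 0% = growth of vehicle-only cultures of the same strain.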 Particulars: S. cerevisiae rad50 strain growth inhibition, hits give high values. The essentials:
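Genetically altered yeast (DNA repair pathway); compound treatment; growth inhibition vs vehicle ctrl.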

A short description of experiment [2]: NCI Yeast Anticancer Drug Screen. Data for the mec2-1 strain (AID 157). Particulars: S. cerevisiae mec2-1 strain, hits give high values. Put shortly: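 Vehicle-treated cultures served as reference for growth inhibition of compound-exposed mec2-1 yeast.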
Experiment [3] in a line: NCI Yeast Anticancer Drug Screen. Data for the sgs1 mgt1 strain (AID 161).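 Also: 0% = growth of cultures given vehicle only.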 Particulars: S. cerevisiae sgs1 mgt1 strain, hits give high values. The essentials:
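Test agents were incubated with a DNA-repair-mutant yeast strain. Growth was then read and compared against vehicle-treated controls.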

The nature of experiment [4]: NCI Yeast Anticancer Drug Screen. Data for the cln2 rad14 strain (AID 165).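 Also: 0% = growth equal to vehicle treated cultures.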 Particulars: S. cerevisiae cln2 rad14 strain, hits give high values. Put shortly: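 Each compound was tested on cln2 rad14 yeast. Inhibition of growth was calculated against vehicle-exposed controls.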
A short description of experiment [5]: NCI Yeast Anticancer Drug Screen. Data for the bub3 strain (AID 167). Particulars: S. cerevisiae bub3 mutant strain, hits give high values. The essentials: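 Yeast carrying a defined mutation is treated with each compound, and growth is compared with that of vehicle-exposed cells to give inhibition.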
Experiment [6] can be described thus: NCI Yeast Anticancer Drug Screen. Data for the mlh1 rad18 strain (AID 175). Conditions: S. cerevisiae mlh1 rad18 strain growth inhibition, hits give high values. Put shortly: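 Vehicle-treated cultures served as the reference for growth inhibition in a yeast strain carrying DNA damage repair alterations exposed to each compound.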
Where [7] appears, read: at 5.0 µM (retest, dose inferred, filed as 0.5).
Where [8] appears, read: at 50.0 µM (retest, dose inferred, filed as 5.0).

Structures are written as SMILES. This is part of a sample that, as a whole, favours compounds with a hit. Of some 79,000 tested, about 15% had one in any assay. Values without a mark were called inactive. Activity calls are given as the source filed them. Rule as the data show it: active = growth inhibition above about 70%; inactive = the rest.

Turning to `CN(C)c1ccc(/C=C(/NC(=O)c2ccccc2)c2nc3ccc(Cl)cc3[nH]2)cc1`, the growth inhibition was 16% in experiment [1] (setting [7]); 16% in experiment [1] (setting [8]); 64.7% in experiment [1] (at 50.0 µM); 6% in experiment [2] (setting [7]); 6% in experiment [2] (setting [8]); 68.3% in experiment [2] (at 50.0 µM). Moreover, the growth inhibition is -2% in experiment [3] (setting [7]); -2% in experiment [3] (setting [8]); 67.2% in experiment [3] (at 50.0 µM); 16% in experiment [4] (setting [7]); 16% in experiment [4] (setting [8]); 60.5% in experiment [4] (at 50.0 µM). Besides, the growth inhibition in experiment [5] (setting [7]) is -8%; in experiment [5] (setting [8]), -8%; in experiment [5] (at 50.0 µM), 71.5% (active); in experiment [6] (setting [7]) it was -25%; in experiment [6] (setting [8]), -25%; in experiment [6] (at 50.0 µM), 73.8% (active).
As to `O=C1NN=C(c2ccc(Cl)cc2)CC1C1C(=O)N(c2ccccc2)N=C1c1ccccc1` (configuration not stated), the growth inhibition in experiment [1] (setting [7]) was 96% (active); in experiment [1] (setting [8]) it was 96% (active); in experiment [1] (at 50.0 µM), 98.5% (active); in experiment [2] (setting [7]), 96% (active); in experiment [2] (setting [8]) it was 98% (active); in experiment [2] (at 50.0 µM) it was 98.9% (active). The growth inhibition is 95% (active) in experiment [3] (setting [7]); 98% (active) in experiment [3] (setting [8]); 99.3% (active) in experiment [3] (at 50.0 µM); 88% (active) in experiment [4] (setting [7]); 97% (active) in experiment [4] (setting [8]); 96.3% (active) in experiment [4] (at 50.0 µM). For the same compound, the growth inhibition in experiment [5] (setting [7]) is 97% (active); in experiment [5] (setting [8]), 95% (active); in experiment [5] (at 50.0 µM), 97.8% (active); in experiment [6] (setting [7]), 97% (active); in experiment [6] (setting [8]), 96% (active); in experiment [6] (at 50.0 µM), 98.3% (active).
In the case of `C1=C(c2c(-c3ccccc3)[nH]c3ccccc23)Cc2ccccc21`, the growth inhibition in experiment [1] (setting [7]) was 3%; in experiment [1] (setting [8]), 93% (active); in experiment [1] (at 50.0 µM), 12.6%; in experiment [2] (setting [7]) it was 0%; in experiment [2] (setting [8]), 95% (active); in experiment [2] (at 50.0 µM), 43.7%. The growth inhibition was 0% in experiment [3] (setting [7]); 54% in experiment [3] (setting [8]); 62.1% in experiment [3] (at 50.0 µM); -12% in experiment [4] (setting [7]); 93% (active) in experiment [4] (setting [8]); 30.2% in experiment [4] (at 50.0 µM). In addition, the growth inhibition in experiment [5] (setting [7]) was -3%; in experiment [5] (setting [8]), 58%; in experiment [5] (at 50.0 µM), 71.4% (active); in experiment [6] (setting [7]) it was 3%; in experiment [6] (setting [8]) it was 93% (active); in experiment [6] (at 50.0 µM), 54.8%.
`N#CC(CC(Br)CBr)(c1ccccc1)c1ccccc1` (configuration not stated): the growth inhibition in experiment [1] (setting [7]) was 8%; in experiment [1] (setting [8]), 11%; in experiment [1] (at 50.0 µM) it was 45.9%; in experiment [2] (setting [7]), 8%; in experiment [2] (setting [8]), 24%; in experiment [2] (at 50.0 µM) it was 40.1%. Moreover, the growth inhibition in experiment [3] (setting [7]) was 11%; in experiment [3] (setting [8]), 29%; in experiment [3] (at 50.0 µM), 56%; in experiment [4] (setting [7]) it was 10%; in experiment [4] (setting [8]), -2%; in experiment [4] (at 50.0 µM), 36.2%. Besides, the growth inhibition was 9% in experiment [5] (setting [7]); 11% in experiment [5] (setting [8]); 33.3% in experiment [5] (at 50.0 µM); 16% in experiment [6] (setting [7]); 51% in experiment [6] (setting [8]); 75.5% (active) in experiment [6] (at 50.0 µM).
For the compound `COC(=O)c1ccc(CCc2cc(O)ccc2O)cc1`, the growth inhibition in experiment [1] (setting [7]) was 58%; in experiment [1] (setting [8]) it was 99% (active); in experiment [1] (at 50.0 µM), 98.8% (active); in experiment [2] (setting [7]) it was 74% (active); in experiment [2] (setting [8]), 100% (active); in experiment [2] (at 50.0 µM), 98.5% (active). For the same compound, the growth inhibition in experiment [3] (setting [7]) was 70% (active); in experiment [3] (setting [8]) it was 99% (active); in experiment [3] (at 50.0 µM), 98% (active); in experiment [4] (setting [7]) it was 27%; in experiment [4] (setting [8]), 99% (active); in experiment [4] (at 50.0 µM) it was 88.8% (active). Besides, the growth inhibition in experiment [5] (setting [7]) is 52%; in experiment [5] (setting [8]), 99% (active); in experiment [5] (at 50.0 µM), 98.5% (active); in experiment [6] (setting [7]), 88% (active); in experiment [6] (setting [8]), 99% (active); in experiment [6] (at 50.0 µM), 98.8% (active).
As for `CC(C)c1ccc(O)c(O)c(=O)c1`, the growth inhibition in experiment [1] (setting [7]) is 14%; in experiment [1] (setting [8]), 89% (active); in experiment [1] (at 50.0 µM), 92.8% (active); in experiment [2] (setting [7]) it was 9%; in experiment [2] (setting [8]), 63%; in experiment [2] (at 50.0 µM), 94.7% (active). Moreover, the growth inhibition in experiment [3] (setting [7]) was 70% (active); in experiment [3] (setting [8]) it was 44%; in experiment [3] (at 50.0 µM), 93.8% (active); in experiment [4] (setting [7]) it was 18%; in experiment [4] (setting [8]), 26%; in experiment [4] (at 50.0 µM), 91.7% (active). Besides, the growth inhibition was 7% in experiment [5] (setting [7]); 79% (active) in experiment [5] (setting [8]); 93.1% (active) in experiment [5] (at 50.0 µM); 41% in experiment [6] (setting [7]); 64% in experiment [6] (setting [8]); 92.7% (active) in experiment [6] (at 50.0 µM).
As to `COc1ccc(COCCOCc2nc(C#N)c(N)o2)cc1`, the growth inhibition in experiment [1] (setting [7]) was 16%; in experiment [1] (setting [8]), 8%; in experiment [1] (at 50.0 µM), 43.3%; in experiment [2] (setting [7]), 13%; in experiment [2] (setting [8]), 9%; in experiment [2] (at 50.0 µM), 12.1%. The growth inhibition in experiment [3] (setting [7]) was 16%; in experiment [3] (setting [8]), 5%; in experiment [3] (at 50.0 µM), -25.1%; in experiment [4] (setting [7]), 16%; in experiment [4] (setting [8]), 11%; in experiment [4] (at 50.0 µM), -16.8%. Besides, the growth inhibition in experiment [5] (setting [7]) is 22%; in experiment [5] (setting [8]), 12%; in experiment [5] (at 50.0 µM), -31.7%; in experiment [6] (setting [7]) it was 10%; in experiment [6] (setting [8]), 4%; in experiment [6] (at 50.0 µM), -1.6%.
Turning to `Cc1ccc(S(=O)(=O)C(C#N)(CCC(=O)/C=C/c2ccccc2)CCC(=O)/C=C/c2ccccc2)cc1`, the growth inhibition in experiment [1] (setting [7]) is 1%; in experiment [1] (setting [8]) it was 6%; in experiment [1] (at 50.0 µM), 16.2%; in experiment [2] (setting [7]), -4%; in experiment [2] (setting [8]) it was 35%; in experiment [2] (at 50.0 µM), 2.35%. Further, the growth inhibition in experiment [3] (setting [7]) is 2%; in experiment [3] (setting [8]) it was -2%; in experiment [3] (at 50.0 µM) it was 26.9%; in experiment [4] (setting [7]), 3%; in experiment [4] (setting [8]) it was 4%; in experiment [4] (at 50.0 µM), 77.3% (active). Moreover, the growth inhibition in experiment [5] (setting [7]) is -3%; in experiment [5] (setting [8]) it was -2%; in experiment [5] (at 50.0 µM), -9.3%; in experiment [6] (setting [7]), 1%; in experiment [6] (setting [8]), -28%; in experiment [6] (at 50.0 µM) it was 20%.
`CN(C)CCNC(=O)c1cccc2ccc(-c3ccc(-c4ccccc4)cc3)nc12`: the growth inhibition in experiment [1] (setting [7]) was 4%; in experiment [1] (setting [8]) it was 99% (active); in experiment [1] (at 50.0 µM) it was 99.2% (active); in experiment [2] (setting [7]), -1%; in experiment [2] (setting [8]), 98% (active); in experiment [2] (at 50.0 µM) it was 99.6% (active). Moreover, the growth inhibition was -1% in experiment [3] (setting [7]); 99% (active) in experiment [3] (setting [8]); 99.2% (active) in experiment [3] (at 50.0 µM); 1% in experiment [4] (setting [7]); 99% (active) in experiment [4] (setting [8]); 98.5% (active) in experiment [4] (at 50.0 µM). Besides, the growth inhibition in experiment [5] (setting [7]) is -41%; in experiment [5] (setting [8]), 99% (active); in experiment [5] (at 50.0 µM), 99.1% (active); in experiment [6] (setting [7]) it was 0%; in experiment [6] (setting [8]) it was 99% (active); in experiment [6] (at 50.0 µM), 99.4% (active).
Regarding `CCOC(=O)N1CCN(CCCCCCOc2ccc(C(C)(C)C)cc2)CC1`, the growth inhibition in experiment [1] (setting [7]) is 3%; in experiment [1] (setting [8]), 82% (active); in experiment [1] (at 50.0 µM), 93.5% (active); in experiment [2] (setting [7]), 28%; in experiment [2] (setting [8]), 87% (active); in experiment [2] (at 50.0 µM) it was 96% (active). The growth inhibition in experiment [3] (setting [7]) is 31%; in experiment [3] (setting [8]), 97% (active); in experiment [3] (at 50.0 µM) it was 98.1% (active); in experiment [4] (setting [7]), 12%; in experiment [4] (setting [8]), 61%; in experiment [4] (at 50.0 µM) it was 94.5% (active). For the same compound, the growth inhibition in experiment [6] (setting [7]) is 38%; in experiment [6] (setting [8]) it was 97% (active); in experiment [6] (at 50.0 µM), 98.6% (active).

The record behind these values is PubChem BioAssay (NCI).
